Measurements reported in ChEMBL document CHEMBL3988442, “University of Dundee, Small-Polar-MMV Screening Library” (2021).
About 13,000 (27%) of roughly 48,000 compounds showed an effect of 50% or more. This is one part of the list.

test system: Wolbachia pipientis; experiment: Anti-Wolbachia Cell-Based Screen; assay type: functional; design: scale not given: in the data most compounds retested in dose-response had high values; conditions: 5 µM

Compound | Percent Effect
O=C(NC[C@H]1OC[C@@H](NC2CCC(F)(F)CC2)[C@@H]1O)c1cccs1 | -23.1%
O=C(CN1CCN(CC2CCOc3ccccc3C2)CC1)N1CCCC1 (configuration not stated) | 1.365%
Cn1ncc(NC(=O)Cn2ccc(-c3cccc(F)c3)n2)n1 | -3.857%
Cc1cc(N(C)C)nc(C2COCCN2Cc2csc(C)n2)n1 (configuration not stated) | 76.41%
COc1ccc(C(=O)N(c2ccc(OC)c(F)c2)C(C)C)cn1 | 3.547%
Fc1ccccc1CC1CCN(Cc2cscn2)CC1 | 12.39%
COc1ccc(C2=CCN(C(=O)CN(C)CC(C)C#N)CC2)cc1 (configuration not stated) | -3.041%
CC(C)c1nccn1-c1nccnc1C1CCCN1Cc1ccccc1 (configuration not stated) | 124.1%
O=C(CCc1ccccn1)N1CCCC1 | 132.5%
Cn1cnc(-c2nc(C(=O)NCC3CCCO3)c3ccccn23)c1 (configuration not stated) | -2.484%
CNC(=O)C1CCCN(c2nc3c(-c4ccccc4)csc3c(=O)[nH]2)C1 (configuration not stated) | 3.58%
Cc1nn(C)c(Oc2cccnc2)c1NC(=O)C1CCCO1 (configuration not stated) | 5.234%
CCCS(=O)(=O)NC(=O)c1sc(C2CCCC2)nc1C | -2.065%
CC(C)(C)S(=O)(=O)c1ccc(N2CCN(c3ccccn3)CC2)nn1 | 14.84%
Cc1ccc2[nH]c(CO[C@H]3CN(c4ccc(C#N)cn4)C[C@H]3F)nc2c1 | 0.4241%
COc1ccc(C(=O)C2CCCN(c3nccc(N)n3)C2)c(C)c1 (configuration not stated) | 21.82%
Cc1c(I)cccc1C(=O)NCc1nnc[nH]1 | -11.57%
N#Cc1cccnc1OC1CCN(C(=O)c2cc(C3CC3)on2)CC1 | -1.829%
O=C(Nc1ccccc1-c1cccs1)N1CCN(CC(F)F)CC1 | -15.51%
COCC1COCCC12CCN(C(=O)CCc1ccccc1)CC2 (configuration not stated) | -6.521%
CC(C)NC(=O)N1CCC(c2nnc3ccc(C(=O)N(C)C)cn23)C1 (configuration not stated) | 2.89%
O=C(NCc1ccncc1)N1CCSCC1CCO (configuration not stated) | -7.144%
CNC(=O)c1nc(Cn2ncc3ccccc3c2=O)no1 | -11.19%
O=C(Cc1cccnc1)NC1COc2ccccc2C1=O (configuration not stated) | -10.11%
CN1CC(Oc2ccccc2)=NC(SCC(=O)Nc2ccc(Cl)cc2)=N1 | 11.53%
COc1ccccc1C(NC(=O)C1CCC1)c1noc(C)n1 (configuration not stated) | -10.07%

Compound | Percent Effect
CCN1CCN(c2ncc(-c3cc(C)no3)c(-c3ccco3)n2)CC1 | 110.6%
CN1CCC2(Cc3ccccc3CN(C(=O)c3ccc(Cl)cc3)C2)C1 (configuration not stated) | 111.1%
O=C(c1cnccn1)N1C[C@@H]2CC[C@H](C1)N(C(=O)CCc1ccsc1)C2 | 0.0629%
CC(Cn1cccn1)NC(=O)NCc1cccnc1 (configuration not stated) | 125.3%
Cc1c(C(=O)N2CCC2(C)C)nnn1-c1cccc2cccnc12 | 0.9445%
CC(C)Cc1cc(C(=O)N2CCC[C@H]2C(=O)N2CCOCC2)on1 | -13.85%
CCc1ncc2c(n1)CN(C(C)C(=O)N1CCOCC1)CC2 (configuration not stated) | -13.62%
COc1c(C2CCCN2Cc2cn3ccsc3n2)c(C)nn1C (configuration not stated) | 3.624%
Cc1ccc(-c2nc(CN3CCn4c(nnc4C4CC4)C3)co2)cc1 | -3.724%
Cc1nc(-c2ccoc2)n(CC(=O)N(C)CC(C)C)c1C | 99.79%
CO[C@@H]1CO[C@@]2(CCCN(Cc3nc(C)cs3)C2)C1.O=C(O)C(F)(F)F | 128.3%
Cc1ccccc1C(C(=O)N1CCN(C(=O)c2ccc[nH]2)CC1)N(C)C (configuration not stated) | 2.077%
CC(C)N1CCCC(C(=O)N(C)CCCc2cnn(C)c2)C1 (configuration not stated) | -3.497%
CC1c2ncc(COCC3CCCC3)n2CCN1S(=O)(=O)N(C)C (configuration not stated) | -21.16%
CNC(=O)c1cnc(/C=C/c2cc(OC)c(OC)c(OC)c2)s1 | 2.96%
Cc1csc2c(=O)n3c(nc12)CCN(C(=O)c1ccccn1)CC3 | 118.3%
C[C@@H]1CN(C2CCN(c3ccccc3)CC2)CC[C@@]1(O)C1CCOCC1 | 103.2%
CS(=O)(=O)NC1CC2(CCN(CC3CC3)CC2)Oc2ccccc21.O=C(O)C(F)(F)F (configuration not stated) | 88.61%
CCN(Cc1cccc(C)c1)Cn1nc(C)c2c(C)onc2c1=O | 127.1%
N#Cc1nccnc1N1CCC(COCc2ccccc2)C1 (configuration not stated) | -0.4127%
CC(C)C(=O)N1CC2(CCN(CC(C)(C)C)CC2)C1.O=C(O)C(F)(F)F | -18.04%
O=C(O)c1csc(S(=O)(=O)N2CCCc3cc(OC(F)F)ccc32)c1 | -5.134%
O=C(Nc1cccc(F)c1)N1CCN(Cc2noc(C3CC3)n2)CC1 | -10.54%
COc1c(C)cnc(CN(C)C(=O)c2ccc(C3CCCO3)s2)c1C (configuration not stated) | -4.342%
CCC(C)(CC(=O)OC)NC(=O)c1ccc2[nH]ccc2c1 (configuration not stated) | -0.3166%
CC(=O)c1cn(CCC(=O)N[C@H](C(=O)O)C(C)C)c2ccccc12 | 14.47%

Compound | Percent Effect
CC(C)c1ccc(OCCC(=O)N(C)C)cc1 | 6.13%
CCN1CC(C(=O)NC(C)(C)C(=O)OC)CC1=O (configuration not stated) | 77.38%
Cc1nn(C)c(Cl)c1CNCCOc1ccc2c(c1)OCO2 | -10.2%
Cc1ccc(N2CCCC(NCc3nc(C)c(C)o3)C2)nn1 (configuration not stated) | -3.745%
CCc1ccc(C(=O)N(c2cccnc2)C(C)C)cc1S(C)(=O)=O | -4.905%
N#Cc1cccc(N2CCC3(CCC(=O)N(CC4CCCO4)C3)CC2)n1 (configuration not stated) | -19.35%
CC(C)n1c2ccccc2c2c1cc(C(=O)N(C)C)n2C | 109.8%
COc1ccc2cc(C(=O)N3CC[C@H](CO)[C@H](O)C3)n(C)c2c1 | -6.471%
CC1=C[C@@H](CN2CCN(C)CC2)[C@H](C(C)C)C[C@H]1Cc1nnc(C)o1 | -4.667%
CCN(C)C(=O)c1ccc(N(C)Cc2cc(-c3cccnc3)no2)nc1 | 3.484%
Cc1cc(C)c(CNc2cnn(CC(O)CN(C)C)c2)c(C)c1 (configuration not stated) | 97.23%
CC(C)c1nnc(NC(=O)Cc2csc(-c3nnc[nH]3)n2)s1 | 3.837%
O=C(c1ccc2nncn2c1)N1CCSC2(CCCCC2)C1 | -6.872%
CCOCc1nnc(NCc2cccnc2)o1 | -1.439%
CCCc1cncnc1N1CCC(NCc2ccc(O)cc2)CC1 | -4.089%
CCOC(=O)N1CCC(C(=O)Nc2nnc(C(F)(F)F)[nH]2)CC1 | 5.698%
CCc1cnc(C)nc1N1CCN(Cc2ccc(-c3cc[nH]n3)o2)CC1 | -14.59%
O=C(C1CC1)N1C[C@@H](F)[C@@H](OCc2nc3ccccc3[nH]2)C1 | -5.445%
CC(=O)NCCCC(=O)NC(C)c1nnc2n1CCC2 (configuration not stated) | 91.49%
CC(=O)Nc1ccc(CN2CCc3[nH]cnc3C2c2ccc(C)o2)cc1 (configuration not stated) | -0.8872%
CN(C)CCN1C(=O)CCC12CCCN(C(=O)CC1CC1)CC2 (configuration not stated) | 109.9%
Cc1cc(C2CCC2)nc(N(C)Cc2cc(-c3ccccn3)no2)n1 | 38.25%
CCN(C)Cc1cccc(CNC(=O)CSCc2ccccn2)c1 | 99.73%
Cc1ncsc1C(=O)NCC1SCCc2ccccc21 (configuration not stated) | 15.22%
CNC(=O)CN1CCO[C@H]2CN(CC3CCOCC3)C[C@H]21.O=C(O)C(F)(F)F.O=C(O)C(F)(F)F | -17.71%
CN(C)CCN1CCC2(CCN(C(=O)c3cccnc3)CC2)C1=O | 114%

Compound | Percent Effect
O=C(Nc1cnc(C2CC2)nc1)N1CCC(CN2CCCC2)C1 (configuration not stated) | 2.987%
Cc1oc(C(=O)O)cc1S(=O)(=O)Nc1cccc(-n2nccc2C)c1 | -0.5451%
O=C(Cn1c(=O)nc2n1C(=O)N(c1ccccc1)C2)Nc1ccccc1 | 2.08%
Cn1cc(C(=O)N2CCC(c3ncc[nH]3)CC2)cn1 | 106%
CN(C)C(=O)[C@@H]1CCO[C@@H]2CCN(c3ncccn3)C[C@@H]21.O=C(O)C(F)(F)F | 0.2661%
NC(=O)C1CCN(CC(=O)NCCc2c(F)cccc2F)CC1 | -5.279%
CCn1c(C2CCN(Cc3cc(C)n(NC(C)=O)c3C)CC2)n[nH]c1=O | 1.026%
COc1ccc(OC)c(CN(C)c2nc3c(cnn3C)c(=O)[nH]2)c1 | -18.11%
O=C1CCCN1c1cccc(CNCc2cc(F)ccc2F)c1 | -5.013%
Cc1c[nH]c(CN2CCOC(c3ccc(F)cc3)C2)c(C)c1=O (configuration not stated) | 1.733%
Cc1nc(C)c(C(=O)N2CCCC(n3ccnc3C)C2)s1 (configuration not stated) | 110.6%
N#Cc1ccc(S(=O)(=O)Nc2cnn(C3CCOCC3)c2)cc1 | 136.3%
CN(C(=O)C1CCOCC1)[C@@H]1CCC[C@@H](N2CCCC2)[C@@H]1O | 75.81%
O=C1CNCC(C(=O)N2CC(Oc3ccccc3Cl)C2)N1 (configuration not stated) | -5.2%
CCn1cnnc1CNC(=O)c1ccc(Br)cc1F | -45.58%
CS(=O)(=O)NCc1n[nH]c2c1CCN(C(=O)c1ccsc1)C2 | -6.349%
CN(CCn1cccn1)S(=O)(=O)c1cccc(Cl)c1C#N | -13.18%
CCC(=O)c1ccc(OCC(=O)NC(C)c2ncnn2CC)cc1 (configuration not stated) | -19.04%
CO[C@H]1CCN(C(=O)Cc2ccc(F)cc2)[C@H]1Cc1ccncc1 | 101.6%
c1coc(CN2Cc3nccn3CC(Cn3cncn3)C2)c1 (configuration not stated) | 1.02%
CCCC(=O)N1CCC2(CC1)COC2 | -43.8%
c1cc(CN2CCC(n3cc(CN4CCCC4)nn3)CC2)cs1 | 0.307%
CCN(CC)CCn1cc(NC(=O)Nc2ccccc2OC)cn1 | 2.741%
NC(=O)c1ccc(N2CCN(Cc3c(Cl)cncc3Cl)CC2)nc1 | -3.438%
